Compound activity: PubChem, several laboratories
Compounds with a hit are over-represented: about 4.8% of the library has one in this group of screens.
hgDAF12 agonist = hgDAF-12 agonism, primary luciferase screen; 1.8% of 370,000 active; AID 687014; activation, % at 6.8 µM; HEK293 GAL4-hgDAF12 UAS-luciferase reporter, agonist luminescence; normalized to butyrate control;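 active = activation above a cutoff set at the mean of all screened compounds plus 3 SD, cut at about 10% in these data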;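 also: 0% = DMSO wells and 100% = sodium butyrate wells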
hcDAF12 agonist = activators of H. contortus DAF-12 nuclear receptor; activation, % at 6.8 µM; HEK293 hcDAF-12 lit1-tk-luc reporter, luminescence; 0% DMSO, 100% Δ7-dafachronic acid; 1.4% of 370,000 active; AID 652067;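 active = activation above the mean of all tested compounds plus 3 SD, cut at about 5.5% in these data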;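 also: 100% = response to 3 µM Δ7-dafachronic acid high control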
DAX1 inh-1 = DAX1 (NR0B1) inhibition, primary screen; HEK293T StAR-luciferase reporter, SF-1/DAX-1 repression relief; inhibition, % at 6.8 µM; 1.1% of 370,000 active; AID 652010;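 active = inhibition above the mean over all tested compounds plus 3 SD, cut at about 3.6% in these data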;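 also: 0% = DAX-1 cells with DMSO and 100% = cells lacking DAX-1 with DMSO; higher inhibition means more luminescence from relief of DAX-1 repression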
DAX1 inh-2 = inhibits human nuclear receptor DAX1 | HEK293 Gal4-DAX1 luciferase reporter, luminescence | inhibition, % at 6.75 µM | 0.99% of 340,000 active | AID 504766;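 active = inhibition above the mean over all tested compounds plus 3 SD, cut at about 4.2% in these data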;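 also: 0% = DAX1-transfected cells with DMSO and 100% = empty-vector control cells with DMSO; inhibition shows as a rise in luminescence from relieved DAX1 repression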
ssDAF-12 act = S. stercoralis DAF-12 activation, primary screen; HEK293 ssDAF-12/GRIP1 lit1-tk-luc reporter, luminescence; % of 3 µM dafachronic acid response; 1% of 370,000 active; activation, % at 6.8 µM;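 active = activation above the mean over all tested compounds plus 3 SD, cut at about 0.9% in these data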;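 also: 0% = DMSO-only wells and 100% = 3 µM delta7-dafachronic acid wells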
Rev-erbA mod = modulators of human Rev-erb alpha DNA binding | AID 1259318 | 0.79% of 370,000 active | Rev-erbα–FITC-DNA binding, fluorescence polarization, 90 min | P20393 | activity, % at 10 µM;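 active = activity above about 14%, limit read from the data; passing the limit was not always enough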;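 also: 0% = DMSO wells with 35 nM protein and 100% = DMSO wells with 750 nM protein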
DAX1 inh confirm = confirmation of human DAX1 (NR0B1) inhibitors | inhibition, % at 6.8 µM | shares compounds with DAX1 inh-1 | 87% of 2,400 active | HEK293T StAR-promoter luciferase reporter, SF-1/DAX-1 repression | AID 652134;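 active = inhibition above the average of every tested compound plus 3 SD, cut at about 3.8% in these data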;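 also: 0% = DAX-1 cells with DMSO and 100% = no DAX-1 control cells with DMSO; active compounds raise luminescence by relieving repression of the StAR reporter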
Target sequence (P51843 whole entry, looked up): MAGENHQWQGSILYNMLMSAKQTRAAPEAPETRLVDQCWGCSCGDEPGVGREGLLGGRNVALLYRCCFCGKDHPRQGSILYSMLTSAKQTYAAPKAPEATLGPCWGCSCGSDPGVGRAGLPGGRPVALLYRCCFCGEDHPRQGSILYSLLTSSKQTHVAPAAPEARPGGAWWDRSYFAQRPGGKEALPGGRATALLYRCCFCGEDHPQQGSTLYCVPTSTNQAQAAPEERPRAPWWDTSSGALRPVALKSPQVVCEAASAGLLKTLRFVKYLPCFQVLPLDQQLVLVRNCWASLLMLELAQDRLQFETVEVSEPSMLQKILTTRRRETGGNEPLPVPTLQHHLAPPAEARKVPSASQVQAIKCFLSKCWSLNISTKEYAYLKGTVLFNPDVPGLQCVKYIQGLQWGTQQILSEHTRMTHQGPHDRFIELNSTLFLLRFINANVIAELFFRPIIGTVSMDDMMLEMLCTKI
SF1 AF2mut Luc = counter-screen for DAX1 inhibitors: nonselective inhibitors with SF-1 AF2 mutant. shares compounds with DAX1 inh-1. HEK293 StAR-luciferase, luminescence. inhibition, % at 6.8 µM. 78% of 2,400 active. AID 652136;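 active = inhibition above the mean of all tested compounds plus 3 SD, cut at about 3% in these data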;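 also: 0% = DAX-1 transfected cells with DMSO and 100% = cells without DAX-1 with DMSO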
Numbers without * were called inactive; x = not tested or not shown; ! = a repeat was not active.

SMILES	hgDAF12 agonist	hcDAF12 agonist	DAX1 inh-1	DAX1 inh-2	ssDAF-12 act	Rev-erbA mod	others
CCC(C)N1C(=O)/C(=C\c2cc3c4c(c2)CCCN4CCC3)C(=O)NC1=S (configuration not stated)	1.8	0.4	-0.4	0.0	-1.1	-11.9
Oc1ccccc1-c1ccccc1	x	x	x	x	x	-2.8
O=C(NC(CCC(O)CO)P(=O)(Oc1ccccc1)Oc1ccccc1)OCc1ccccc1 (configuration not stated)	0.0	0.0	1.4	x	-0.7	-7.5
Cc1ccc(N)c(N)c1	10.3	2.6	6.6*	-1.9	0.2	3.1	DAX1 inh confirm=5.5*;SF1 AF2mut Luc=3.2*
OCC#CC[N+]1(CC#Cc2ccccc2)CCOCC1	1.0	2.5	0.0	4.3*	-1.6	-1.0
O=C(CN1CC(c2ccccc2)CC1=O)Nc1ccc(F)cc1 (configuration not stated)	2.3	-1.6	-0.7	5.2*	-1.6	-4.6
CN1CCCCC1c1ccc(-c2cccnc2)nc1 (configuration not stated)	4.7	-1.8	1.8	7.3*	0.5	-1.9
O=C1NC(=O)N(Cc2ccccc2)C(=O)/C1=C\C=C\c1ccco1	3.7	2.1	1.2	-0.1	-1.0	-6.9
COCCOC(=O)C1=C(N)OC(C)=C(C(=O)OC)C12C(=O)Nc1ccccc12 (configuration not stated)	0.6	6.2*	0.0	-0.4	-0.2	-1.1
CCCCN1C(=O)NC(=O)C2(Cc3c(nc4ccccn4c3=O)N3CCc4ccccc4C32)C1=O (configuration not stated)	0.2	6.0*	0.3	-0.9	0.1	-1.7
CCC(C)[C@H]1O[C@]2(C=C[C@@H]1C)C[C@@H]1C[C@@H](C/C=C(\C)[C@@H](O[C@@H]3C[C@H](OC)[C@H](O[C@H]4C[C@H](OC)[C@@H](O)[C@H](C)O4)[C@H](C)O3)[C@@H](C)/C=C/C=C3\CO[C@@H]4[C@H](O)C(C)=C[C@@H](C(=O)O1)[C@]34O)O2 (some centres not stated)	x	x	x	x	x	-3.9
CC(C)C[C@@H](CN)CC(=O)O	x	x	x	x	x	0.0
CN1CCN(Cc2cc(=O)n3ccsc3n2)CC1	-0.6	0.6	0.8	0.8	-0.2	-4.2
O=C(O)c1ccc(N=Cc2c(O)n(Cc3ccc(F)cc3)c(=O)[nH]c2=O)cc1	-1.6	-1.9	-0.1	-1.6	-1.6	-3.4
Cc1ccc(C(=O)C2CN3CCC2CC3)cc1 (configuration not stated)	1.4	-1.6	0.1	3.8	-1.0	4.3
O=C1CN=C(c2ccccc2Cl)c2cc([N+](=O)[O-])ccc2N1	x	x	x	x	x	8.3
COc1ccc2c(c1)C(NC(C)=O)CCc1cc(OC)c(OC)c(OC)c1-2 (configuration not stated)	-2.8	0.3	3.9*	1.5	-0.1	-8.3
O=C(c1cc2cc(Cl)ccc2[nH]1)N1CCC2(CC1)OCCO2	5.5	6.4*	4.6*	0.5	0.6	-2.2	DAX1 inh confirm=3.4;SF1 AF2mut Luc=3.8*
CC(C)(C)NCC(O)c1cc(Cl)c(N)c(C(F)(F)F)c1 (configuration not stated)	x	x	x	x	x	0.1
COC1C(O)CC(OC2CC(Oc3cc4cc5c(c(O)c4c(O)c3C)C(=O)[C@@H](OC3CC(OC4CC(OC6CC(C)(O)C(OC(C)=O)C(C)O6)C(O)C(C)O4)C(O)C(C)O3)[C@H]([C@H](OC)C(=O)C(O)[C@H](C)O)C5)OC(C)C2OC(C)=O)OC1C (some centres not stated)	x	x	x	x	x	-4.2
Nc1ccccc1C(=O)OCc1ccc([N+](=O)[O-])cc1	11.2*	2.0	-0.1	-0.6	-1.0	-3.3
NNCc1ccccc1	1.7	3.1	5.0*!	0.3	-0.8	2.6	DAX1 inh confirm=1.9;SF1 AF2mut Luc=2.9*
CN1C(=O)C(Cc2ccccc2)C(=O)N(C)C1=O	-0.2	0.2	-0.7	-0.7	-0.9	-4.1
COc1ccc2c(c1)CC1(CN2C)C(=O)NC(=O)N(c2ccc(F)cc2)C1=O (configuration not stated)	2.3	6.0*	-0.2	0.7	-1.0	-2.5
CC(C)S(=O)(=O)N1Cc2ccc(Br)cc2-n2nncc2C1	-3.7	-2.2	-0.3	x	-0.9	4.1
SMILES	hgDAF12 agonist	hcDAF12 agonist	DAX1 inh-1	DAX1 inh-2	ssDAF-12 act	Rev-erbA mod	others
Cc1cc([P+](=O)O)c(C)n1-c1ccc(Br)cc1	1.3	4.5	-0.4	-0.4	1.5*	-0.8
CN1C(=O)NC(=O)/C(=C\C=C\c2ccccc2[N+](=O)[O-])C1=O	3.0	5.0	0.0	x	1.4*	-0.7
COC(=O)C1=C(c2ccc(F)cc2F)C[C@@H]2CC[C@H]1N2C(=O)NCCO	0.6	-1.1	-0.2	0.7	-1.2	-2.4
Cc1ccc(OC(=O)N(C)C[C@H]2OCc3cnnn3CCCC(=O)N([C@@H](C)CO)C[C@@H]2C)cc1	0.9	-1.6	-0.1	x	-1.0	-0.5
O=C1CN(C(=O)COC(=O)Cc2ccccc2)c2ccccc2N1	2.6	-0.7	0.6	4.4*	-0.4	-3.2
C[C@]12CC[C@H](OC3OC(O)C(O)C(O)C3O)C=C1CCC1C2CC[C@]2(C)[C@@H](c3ccc(=O)oc3)CC[C@]12O (some centres not stated)	x	x	x	x	x	-3.9
C=C1C(=O)C(C)=C2C(=O)N3Cc4[nH]c5ccccc5c4CC3(C(=O)OC)C12 (configuration not stated)	-1.9	0.0	-1.3	x	-1.6	-4.9
Cn1cc(C2=C(c3cn(C4CCN(Cc5ccccn5)CC4)c4ccccc34)C(=O)NC2=O)c2ccccc21	x	x	x	x	x	2.9
COc1cc(C2c3cc4c(c(O)c3CC3COC(=O)C32)OCO4)cc(OC)c1OC (configuration not stated)	-6.7	-0.5	3.4	0.6	-0.1	3.2
COc1cc(C(=O)O)cc(OC)c1OC	1.5	-2.4	0.3	8.4*	-1.0	1.3
O=C(CN1C(=O)[C@@H](Cc2ccc(O)cc2)N=C(c2ccccc2)c2ccccc21)NC1CCCCC1	-1.6	-1.3	-0.7	x	-1.0	5.0
S=P1(Oc2ccccc2)Nc2ccccc2N1	12.5*	3.4	1.9	1.8	0.5	-2.4
COc1ccc(C(=O)C2CCCN(CCc3ccccc3)C2)cc1OC (configuration not stated)	1.4	2.8	6.3*	x	0.1	-7.9	DAX1 inh confirm=6.0*;SF1 AF2mut Luc=3.7*
CC(C)(C)NC(=O)C1CN=C(c2ccccc2)c2cc(Cl)ccc2N1C(=O)C1CCC1 (configuration not stated)	3.0	0.3	1.5	x	-0.4	1.1
COc1ccccc1N1CCN(Cc2ccc(Br)s2)CC1	1.0	-1.3	-0.6	6.5*	0.8	1.7
Cc1ccc(C(=O)C2CN(C)CC2C(=O)c2ccc(C)cc2)cc1 (configuration not stated)	11.4*	0.4	1.1	2.0	-0.9	0.3
CC(NC(=O)OCc1ccccc1)[P+](=O)O (configuration not stated)	-1.5	-2.0	-0.3	x	0.0	1.7
COc1ccccc1N1CCN(Cc2ccccc2)CC1	1.5	-0.3	0.1	0.3	-1.6	-1.5
